The results in this text go back to PubChem BioAssay AID489038 (National Center for Advancing Translational Sciences (NCATS), 2010).

Results filed as inconclusive are left out. The source made the active and inactive calls. The call rests on the fitted dose curve; in most records, active means well fitted inhibition curve with a large enough effect; inconclusive means small, poorly fitted or top-dose-only effect, or effect the other way; inactive means no such curve, though single readings can be large or run the other way.
On the % scale 0 is the no-effect control and ±100 the full control effect; potency means the concentration at half of the fitted maximal effect.

This assay is described as follows: DHR3 selectivity assay for inhibitors of ROR gamma transcriptional activity. The note with it: Drosophila S2 Gal4-DHR3 UAS-luciferase, 20 h; series mostly up to 92.2 µM; activity change, negative = inhibition: at the top concentration. An excerpt:
NIH Molecular Libraries Probe Production Network [MLPCN] NIH Chemical Genomics Center [NCGC] MLPCN Grant: R03 DA026211-01 Assay Provider: Dan Littman, New York University Assay Overview: The retinoic acid-related orphan receptor (ROR) gamma is a transcription factor that has a central role in the differentiation of Th17 cells, a subset of T helper cells that secrete the inflammatory cytokines IL-17A, IL-17F, and IL-22. Th17 cells have been implicated in graft versus host disease, autoimmune disease and asthma. RORgamma is induced in naive T helper cells in the presence of TGF-beta combined with IL-6, IL-21, or IL-23, and thereafter directs the expression of the Th17 lineage cytokines. To identify […] inhibitors, a Drosophila Schneider cell line was stably transfected with two vectors: a gene expressing a fusion of the Gal4 DNA binding domain and the transactivation domain of the Drosophila Hormone Receptor 3 (DHR3), under the control of the metallothionine promoter and a Photinus luciferase reporter regulated by the Gal4 binding site enhancer, UAS. […] Small molecule inhibitors that inhibit components common to the RORgamma and DHR3 assays, such as proteins that interact with general nuclear hormone receptors, will be active in both assays and thus scored as nonselective.
Assay Protocol Summary: For screening, 600 cells in 4 uL/well were dispensed into white solid 1536-well plates (Grenier) using a solenoid-based dispenser. Following transfer of 23 nL compound or DMSO vehicle by a pin tool, the plates were incubated 1 hr at ambient temperature, and 1 uL/well copper sulfate (700 uM final concentration) was added. The plates were centrifuged 15 s at 1000 RPM and incubated 20 hr at ambient temperature. After addition of 1.5 uL Photinus luciferase detection reagent, the plates were incubated 10 min at ambient temperature and then read by an ViewLux (Perkin Elmer) to detect luminescence.
For the compound `CCOC(=O)C1CCN(CC(=O)Nc2cc(C)nn2-c2nc3ccccc3s2)CC1`, the Potency is 7240 nM (active).

Regarding `C[C@@H]1[C@H](C)CC[C@]2(C(=O)O)CC[C@]3(C)C(=CC[C@@H]4[C@@]5(C)CC[C@H](O)C(C)(C)[C@H]5CC[C@]43C)[C@@H]12`, the Potency was 18200 nM (active).

Consider `COc1cc(O)c(C(CC(=O)N2CCCC(C)C2)c2ccccc2C)c(OC)c1` (stereo not given), for which the “activity change, negative = inhibition” value is -28.6% (inactive).

Consider `COc1cc(O)c(C(CC(=O)N2CCCC(C)C2)c2ccc3c(c2)OCO3)c(OC)c1` (stereo not given), for which the “activity change, negative = inhibition” value was -6.85% (inactive).

For the compound `COc1ccc(C(CC(=O)Nc2ccc(F)cc2)c2ccccc2)cc1` (stereo not given), the “activity change, negative = inhibition” value is 17% (inactive).

For `COc1cc(O)c(C(CC(=O)N2CCCC(C)C2)c2ccccc2OC)c(OC)c1` (stereo not given), the “activity change, negative = inhibition” value was 0.718% (inactive).

Consider `COc1cc(O)c(C(CC(=O)N2CCCC(C)C2)c2ccc3ccccc3c2)c(OC)c1` (stereo not given), for which the “activity change, negative = inhibition” value is -16.1% (inactive).

Turning to `COc1cc(O)c(C(CC(=O)N2CCCC(c3nc4ccccc4o3)C2)c2ccc3c(c2)OCO3)c(OC)c1` (stereo not given), the “activity change, negative = inhibition” value is -5.9% (inactive).

For `COc1ccc(C(=O)/C=C/c2ccc(OC)cc2OC)c(O)c1`, the Potency is 645 nM (active).

In the case of `CN(C)S(=O)(=O)c1ccc(NC(=O)/C=C/c2ccccc2Cl)cc1`, the Potency is 1620 nM (active).

Regarding `COc1cc(OC)c(C(CC(=O)N2CCCC(C)C2)c2ccc3c(c2)OCO3)c(OC)c1` (stereo not given), the “activity change, negative = inhibition” value is 27.2% (inactive).

For `COc1ccc(C(CC(=O)N2CCCC(C)C2)c2c(O)cc(OC)cc2OC)c(OC)c1` (stereo not given), the “activity change, negative = inhibition” value is 15.3% (inactive).

For `O=C(CCCN1C(=O)/C(=C/c2ccccc2Cl)SC1=S)Nc1cccnc1`, the Potency is 645 nM (active).

For the compound `COc1cc(O)c(C(CC(=O)N2CCC(C)CC2)c2ccc3c(c2)OCO3)c(OC)c1` (stereo not given), the “activity change, negative = inhibition” value is 26.2% (inactive).

As to `COc1cc(O)c(C(CC(=O)N2CCCC(C(=O)c3ccccc3)C2)c2ccc3c(c2)OCO3)c(OC)c1` (stereo not given), the “activity change, negative = inhibition” value is -19.8% (inactive).

Turning to `CC1CCCN(C(=O)CC(c2ccc3c(c2)OCO3)c2cc(-c3ccccc3)ccc2O)C1` (stereo not given), the “activity change, negative = inhibition” value is 20.5% (inactive).

Take `COc1cc(O)c(C(CC(=O)N2CCCC(C(F)(F)F)C2)c2ccc3c(c2)OCO3)c(OC)c1` (stereo not given): the “activity change, negative = inhibition” value was -17.6% (inactive).

Turning to `COc1cc(O)c(C(CC(=O)NCc2ccccc2)c2ccc3c(c2)OCO3)c(OC)c1` (stereo not given), the “activity change, negative = inhibition” value is 15.4% (inactive).

As to `Cc1cc(C)c2[nH]c(C(=O)Nc3ccc4c(c3)OCO4)cc2c1`, the Potency was 204 nM (active).

Regarding `COc1ccc(C(CC(=O)N2CCCC(C)C2)c2ccc3c(c2)OCO3)c(O)c1` (stereo not given), the “activity change, negative = inhibition” value was 13% (inactive).

On to `COc1cc(O)c(C(CC(=O)N2CCC(c3ccccc3)CC2)c2ccc3c(c2)OCO3)c(OC)c1` (stereo not given), for which the “activity change, negative = inhibition” value was 15.7% (inactive).

Regarding `Cc1ccc(C)c(C(CC(=O)N2CCCC(C)C2)c2ccc3c(c2)OCO3)c1O` (stereo not given), the “activity change, negative = inhibition” value is 5.84% (inactive).

As for `COc1ccccc1C(CC(=O)N1CCCC(C)C1)c1ccccc1` (stereo not given), the “activity change, negative = inhibition” value was 7.3% (inactive).

`CC1CCCN(C(=O)CC(c2ccc3c(c2)OCO3)c2cc(C(C)C)ccc2O)C1` (stereo not given): the “activity change, negative = inhibition” value was 23.2% (inactive).

As to `COc1cc(O)c(C(CC(=O)N2CCCC(C)(C)C2)c2ccc3c(c2)OCO3)c(OC)c1` (stereo not given), the “activity change, negative = inhibition” value was 6.53% (inactive).

`COCC1CCCN(C(=O)CC(c2ccc3c(c2)OCO3)c2c(O)cc(OC)cc2OC)C1` (stereo not given): the “activity change, negative = inhibition” value is 0.668% (inactive).

Regarding `COc1cc(O)c(C(CC(=O)N(C)c2cccc(C)c2)c2ccc3c(c2)OCO3)c(OC)c1` (stereo not given), the “activity change, negative = inhibition” value was -32.8% (inactive).

`COc1cc(O)c(C(CC(=O)N2CCCC(CN3CCCCC3)C2)c2ccc3c(c2)OCO3)c(OC)c1` (stereo not given): the “activity change, negative = inhibition” value was -6% (inactive).

Consider `COc1cc(O)c(C(CC(=O)N2CCCC(C)C2)c2ccc(-c3ccccc3)cc2)c(OC)c1` (stereo not given), for which the “activity change, negative = inhibition” value is -2.77% (inactive).

Turning to `Cc1cccc(C(CC(=O)NCCc2ccccc2)c2ccccc2)c1O` (stereo not given), the “activity change, negative = inhibition” value was 21.2% (inactive).

With `CCOc1ncccc1C(=O)OCC(=O)Nc1ccc(-c2nc3ccc(C)cc3s2)cc1`, the Potency was 363 nM (active).

As to `COc1cc(O)c(C(CC(=O)NC2CCCc3ccccc32)c2ccc3c(c2)OCO3)c(OC)c1` (stereo not given), the “activity change, negative = inhibition” value was 37% (inactive).

Regarding `CCNC(=O)CCc1nc(-c2ccc(C(C)(C)C)cc2)no1`, the Potency is 115 nM (active).

On to `COc1ccc(-c2c[n+]3c(n2-c2ccc(C)cc2)CCCCC3)cc1`, for which the Potency was 8120 nM (active).

Turning to `COc1cc(O)c(C(CC(=O)N2CCOCC2)c2ccc(C)cc2)c(OC)c1` (stereo not given), the “activity change, negative = inhibition” value was 3.9% (inactive).

For the compound `CCC1CCCN(C(=O)CC(c2ccc3c(c2)OCO3)c2c(O)cc(OC)cc2OC)C1` (stereo not given), the “activity change, negative = inhibition” value is -38.2% (inactive).

On to `COc1cc(O)c(C(CC(=O)N2CCc3ccccc32)c2ccc3c(c2)OCO3)c(OC)c1` (stereo not given), for which the “activity change, negative = inhibition” value is 27.4% (inactive).

Turning to `CC(C)(C)c1ccc(-c2noc(CCC(=O)Nc3cccnc3)n2)cc1`, the Potency was 51.2 nM (active).

Consider `Cc1cc(C)c2sc(NC(=O)c3ccc(N4C(=O)CCC4=O)cc3)nc2c1`, for which the Potency is 102 nM (active).

Regarding `COc1cc(O)c(C(CC(=O)N2CCCC(C#N)C2)c2ccc3c(c2)OCO3)c(OC)c1` (stereo not given), the “activity change, negative = inhibition” value is 11.7% (inactive).
